The values below come from PubChem BioAssay (NCATS).

Test [1] concerns the target ATP-dependent 6-phosphofructokinase (Trypanosoma brucei brucei) (UniProt O15648). The test is described as follows: qHTS Assay to Find Inhibitors of T. brucei phosphofructokinase: hit validation (AID 492961).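 Further: luminescence reports ADP formed as PFK phosphorylates fructose-6-phosphate with ATP; series mostly up to about 51 µM.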 The gist of the method:
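ADP-Glo luminescence read-out of ADP formed by 1.25 nM PFK from 0.1 mM ATP and 0.5 mM F6P (TEA pH 8.0, 45 min, RT). Compounds titrated; activity normalized to no-enzyme and full-enzyme controls.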

For test [2], the target named is Ubiquitin carboxyl-terminal hydrolase 1 (Homo sapiens) (UniProt O94782). In words: Inhibitors of USP1/UAF1: Pilot qHTS (AID 504865).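 Further: rhodamine fluorescence freed from ubiquitin-rhodamine substrate followed over time; top concentration of the series differs between compounds; nearly all actives have a fitted effect of over 35% in size.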 The gist of the method: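 In 50mM HEPES pH 7.8 containing 0.5mM EDTA, 1mM TCEP, 0.1 mg/ml BSA and 0.01% Tween-20, 1nM USP1/UAF1 is exposed to compound for 15 min, then Ub-Rho (150nM final) is added and fluorescence is read over time.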
A general note: Quantitative high-throughput screening tests each substance at several concentrations.

Results filed as inconclusive are left out. A call without a number means that no potency is given here. Calls of active or inactive are those of the source. The call rests on the fitted dose curve; in most records, active means well fitted curve in the direction sought with a large enough effect; inconclusive means small, poorly fitted or top-dose-only effect, or another doubt; inactive means no such curve, though single readings can be large; an effect the other way counts as inactive or inconclusive.

Chain of Ubiquitin carboxyl-terminal hydrolase 1 (Homo sapiens) (O94782 whole entry, looked up): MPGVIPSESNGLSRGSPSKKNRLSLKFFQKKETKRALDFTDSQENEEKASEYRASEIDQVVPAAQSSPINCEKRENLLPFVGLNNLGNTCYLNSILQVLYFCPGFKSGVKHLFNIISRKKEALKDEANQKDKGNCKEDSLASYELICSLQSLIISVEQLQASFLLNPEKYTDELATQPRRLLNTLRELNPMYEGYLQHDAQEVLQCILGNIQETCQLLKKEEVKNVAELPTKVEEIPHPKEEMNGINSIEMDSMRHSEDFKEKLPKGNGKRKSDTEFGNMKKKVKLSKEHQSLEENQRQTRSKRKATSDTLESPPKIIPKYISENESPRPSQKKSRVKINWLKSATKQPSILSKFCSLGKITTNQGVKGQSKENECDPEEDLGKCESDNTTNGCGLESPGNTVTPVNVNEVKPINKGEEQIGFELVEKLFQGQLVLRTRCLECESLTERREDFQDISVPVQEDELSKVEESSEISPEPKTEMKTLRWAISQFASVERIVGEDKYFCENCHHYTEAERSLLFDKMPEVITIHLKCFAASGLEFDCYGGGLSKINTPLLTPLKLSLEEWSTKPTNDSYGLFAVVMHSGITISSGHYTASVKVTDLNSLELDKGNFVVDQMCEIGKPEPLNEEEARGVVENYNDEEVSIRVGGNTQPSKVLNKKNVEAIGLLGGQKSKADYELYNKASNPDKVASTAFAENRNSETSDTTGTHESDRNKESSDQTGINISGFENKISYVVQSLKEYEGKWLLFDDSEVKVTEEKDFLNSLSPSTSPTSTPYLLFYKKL
Chain of ATP-dependent 6-phosphofructokinase (Trypanosoma brucei brucei) (O15648 whole entry, looked up): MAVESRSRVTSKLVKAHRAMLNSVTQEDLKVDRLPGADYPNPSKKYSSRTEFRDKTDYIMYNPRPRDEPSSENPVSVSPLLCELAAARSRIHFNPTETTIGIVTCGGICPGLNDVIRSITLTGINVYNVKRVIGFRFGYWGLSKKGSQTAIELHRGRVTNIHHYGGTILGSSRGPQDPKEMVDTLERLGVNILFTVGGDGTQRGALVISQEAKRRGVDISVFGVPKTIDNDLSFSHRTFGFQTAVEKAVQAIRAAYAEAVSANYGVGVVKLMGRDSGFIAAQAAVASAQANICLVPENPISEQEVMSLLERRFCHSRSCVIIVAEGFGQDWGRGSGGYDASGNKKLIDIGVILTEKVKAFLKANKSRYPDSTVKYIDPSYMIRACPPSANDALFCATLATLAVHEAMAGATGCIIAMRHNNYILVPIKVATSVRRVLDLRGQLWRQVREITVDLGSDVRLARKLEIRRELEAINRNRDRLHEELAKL

On to `C=CCc1cc(OC)c(O)c(C(=O)NCCO)c1`, for which the result in test [1] was inactive. In addition, the Potency entry in test [2] was “inactive”. As to `Cc1ncc([N+](=O)[O-])n1CC(C)O` (configuration not stated), the outcome in test [1] was inactive. Further, the Potency entry in test [2] was “inactive”. In the case of `COc1cc(OC)c(C(=O)CCCN2CCCC2)c(OC)c1`, the molecule was called inactive in test [1]. The Potency result in test [2] is “inactive”. As for `CCC1=C(C)CN(C(=O)NCCc2ccc(S(=O)(=O)NC(=O)NC3CCC(C)CC3)cc2)C1=O` (configuration not stated), the Potency result in test [2] is “inactive”. Still for that read-out and setting: the same measure for `Cc1ccc(S(=O)(=O)NC(=O)NN2CC3CCCC3C2)cc1` (configuration not stated): “inactive”. For the molecule `CC(S)C(=O)NCC(=O)O` (configuration not stated), the molecule was classed as inactive in test [1]. The Potency result in test [2] is “inactive”. `O=C(O)c1cc(=O)c2c(OCC(O)COc3cccc4oc(C(=O)O)cc(=O)c34)cccc2o1`: the Potency entry in test [2] is “inactive”. As for `C[Se]CCC(N)C(=O)O` (configuration not stated), the outcome in test [1] was inactive. Further, the Potency result in test [2] was “inactive”. Regarding `CC(C)(S)[C@@H](N)C(=O)O`, in test [1], the call was inactive. In addition, in test [2], the Potency result is “inactive”. In the case of `N=C(N)c1ccc2cc(OC(=O)c3ccc(N=C(N)N)cc3)ccc2c1`, the molecule was called inactive in test [1]. For the same molecule, the Potency result in test [2] was “inactive”.

Regarding `CNC[C@@H](O)[C@@H](O)[C@H](O)[C@H](O)CO`, the call in test [1] was inactive. Moreover, the Potency entry in test [2] was “inactive”.

With `Cc1nc(Nc2ncc(C(=O)Nc3c(C)cccc3Cl)s2)cc(N2CCN(CCO)CC2)n1`, in test [1], the outcome was inactive. In test [2], the Potency entry is “inactive”.

Take `Nc1nc(Cl)nc2c1ncn2[C@H]1C[C@H](O)[C@@H](CO)O1`: the Potency entry in test [2] is “inactive”.
